Assay results taken from the supplement of paper PMC6555819.

system: THRa homodimer (NR concentration 90 nM); experiment: PBM binding z-score (relative to random genomic background probes); higher = stronger binding; sequences stand for … in GC…GCGATTGACAGCGTAGAATGAAGG
How it was run: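 Binding z-scores were set against random background probes. The data came from custom Agilent 4×180K protein-binding microarrays carrying double-stranded probes with 34-nt variable regions, incubated 1 h with ligand-free nuclear receptor dimers. Partner-specific antibodies detected binding, and scanned fluorescence was regression-normalized.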

Row | Sequence | PBM binding z-score
1 | TCTAGTTGGTAAAAGGTCACACACTCGAAATGCG | 2.3
2 | GATACAGGGTCAGCTAGAGGCCGGAGTATGGAAA | 0.265
3 | GGAACGAGGGCAAAGTTAATAGCATCTGTCGACG | -0.176
4 | CCTACTGGGCCATTCAGAGTTCATTGATCATATG | 0.0171
5 | ACTACAGGGTCATCGTAGGCCAGAGTACGCACAG | 1.27
6 | CGAACTAGGTCAATGACAGGACAGTGAATAGTAA | 0.35
7 | ATATGTAGGTTACATCCGGGTCATTCAAGCTATG | 2.61
8 | CAAACTAGGTCACGGAGGTCAAAGTCCGTGCGTA | 3.58
9 | GGAACCAGGGCATTCGAGTTGATAGCATGGCGAT | 0.671
10 | TCTACTTGGTCAAAGGTCACACACTCGAAATGCG | 2.7
11 | AGAACGAGGGCACGCTGAGTTGATAGTAGAGTAG | 0.0891
12 | CCTTACGGGTCACTGACAGGTTATATCATTTGGA | 0.162
13 | ATATCTAGGTAAAGATAGTTCAGTGAATGCAAAT | -0.33
14 | AGAACGAGGGCACGCCGAGTTGATAGCAGAGTAG | -0.089
15 | TCATATAGGTAAAAGGTGAAAGGCGGTGTGGTAA | 0.329
16 | AGTATGAGGTTATTAAGATCAGGGAATTGCGGTC | 1.05
17 | ATATGTATGTTACATCCGGGTCATTCAGGCTATG | 2.62
18 | CCTAGCAGGCAAATCTGGGTCACTCAAGGCTTGA | 0.513
19 | CCTACTGAGCCACGAAAGGTCATTGATTCAGTGA | 1.23
20 | CGTCCAAGGTCATAGGTCAGTGAAGAGATGACGG | 2.65
21 | GGAACGAGGGCATTCGAGTTGATAGCCTGGCGAT | -0.752
22 | CCTAGTTGGTCAGTAGGTCACACACCGGATATGA | 1.32
